Consider 40 sequences from the supplement of paper PMC6555819.

The test system of the assay is VDR:RXRa (NR concentration 270 nM, RXRa partner concentration 90 nM). Briefly: PBM binding z-score (relative to random genomic background probes); higher = stronger binding; sequences stand for … in GC…GCGATTGACAGCGTAGAATGAAGG
The protocol: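 Protein-binding microarray (Agilent 4x180K custom design, double-stranded 60-nt probes: 5' GC cap, 34-nt variable region, 24-nt constant primer region; full probe sequence given). Purified or IVT nuclear receptor:RXRα heterodimers (3:1 NR:RXRα, mostly 270:90 nM) or homodimers were incubated for 1 h in PBS with 2% milk and no ligand, then detected with Alexa488 antibodies. Fluorescence from o1-orientation probes (~5 replicates averaged) was converted to z-scores against 500 random hg19 background probes. Variable regions are seed direct-repeat (DR0–DR5) sites, all their single-nucleotide variants and half-site ablations.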
On to GCTCTTAGTTGAAAGGGCAACCGAATGATTCTCG, for which the PBM binding z-score turned out to be 0.445.
ATATGTAGGTTACACCCGGGTCATTCAGGCTATG registered a PBM binding z-score of 4.27.
To CGTCCAAGGTCAGGGTCAGTGAAAGAGACTCGAA belongs 3.92; to TCATAGAGGTAATACAGGTGAAAGTCGGCATCTA, 1.07; to CGAACTAGGTCATTGACAGGACAGTGCATAGTAA, 2.5.
In turn, GCTAGCAGGCCATTTGGGTCCCTCAATGACGGGC gave a PBM binding z-score of -0.73.
The value for TCTATTAGCTGAAGGGCAACCGACGAGTCCGTTT was 0.475.
To CGTCCAAGGTCAAGATCAGTGAAAGAGACTCGAA belongs 3.61; to ACTCGGAGGACAAAGGTCAGAGGTACGCCAGTGA, 3.52; to ATATGTAGGTTACATCCGCGTCATTCAGGCTATG, 0.515.
GGAACGAGGGCATTCGAGTTGATAGCTTGGCGAT had a PBM binding z-score of 3.55.
The value for ATCTCTAGGTACAAGTTCAGTGAATCCCGAGGAT was 1.96.
The value for CCGACTGGGGTATAAGGTTACCATAAGCCAGCCC was 0.219; that for AGAACGACGGCAATGAGTTGATAGCACGGGTGGC was -0.0161.
TCTAGCGGGCCAGAGGGTCACTCAAGAGGTACGG displayed a PBM binding z-score of 1.29.
In turn, AGAACGAGGGCAATTAGTTGATAGCACGGGTGGC registered a PBM binding z-score of 1.13.
The value for TTACCAAGGTGAGCTGAGGTCGGTGATCCAACTC was 1.26; that for GGAACGAGGGCAGGTTGATAGCAGAGTTTGATGG was 0.111; that for CTACCAAGGTGAACAAGGTCGTTGACTACTATTC was 6.23.
Consider CCTTACGCGTCACGAGGTTATAGCACGACGAGCG, for which the PBM binding z-score is 0.899.
The sequence CTCGAAAGGTAGGTTGAGGTGAGTATACGGATAA had a PBM binding z-score of 0.309.
CCTGCTAGGTCATGGTCAGCTAGTCTACAGTATG had a PBM binding z-score of 1.65.
The value for CCTCGGAGGATAACAGGAGGTCAGAGCTGCCAGA was 1.5; that for ATCTCTAGGTAACAAGATCAGTGAAAGAGAGGAC was 0.388.
The value for TCATGTAGATCAAAGGTTAAGAAAGCCGAAGCCT was 1.66; that for AGTCAAAGTTCATCTAGGTAAAGTAAGATATGCT was 4.84.
To AGAAGGAGGGCACGCTGAGTTGATAGCAGAGTAG belongs 1.41; to CGTCCAAGGTCAACGTCAGTGAAAGAGACTCGAA, 4.05.
On to TTAGACAGGTGAAGGTAACTCAGGTACGCAGTCG, for which the PBM binding z-score stood at 0.618.
The value for CCGAGTAGGTTATGGGGCATTTAGGCAACGGTGA was -0.0639; that for ATATGTAGGTTATCGGGTCATCCAGTTTGCGCAT was 5.43; that for CCTCGGAGGACAACAGGACGTCAGAGCTGCCAGA was -0.499.
To ACTATTAGTTGACTTAGGGCGACCGATACGACGC belongs 0.175; to AGAATGAGGTTATACTTAGATCAGGGAAGAAAGT, 1.41.
The value for TCTTGTAGAACAAAGGTTAAGAAAGCCGAAGCCT was 1.18; that for ATATGCAGGTTACATCCGGGTCATTCAGGCTATG was 4.47.
Regarding TAGCCTAGGTCAGATCCGGCCAGTATACGCTATA, the PBM binding z-score was 0.403.
To CCTAGTTGGTCAAGGTGACACACGCTATAGGTAC belongs 0.694; to TCATATAGGTAAAGGTGAAATTCGAACGATATGA, 1.03; to CAAACTAGGTCACCGGAAGATCAAAGTCCGCATG, 2.62.
